Sampled rows, rich in hits. Any-hit rate of the full collection: about 3.8%.
ELG1 DNA repair = blocks ELG1-dependent DNA repair in HEK293T cells; HEK293T ELG1-luciferase reporter, luminescence, 16 h; DNA damage induced by 5-fluorouridine; Potency, µM (doses to about 46.1 µM), actives largely listed as inhibitors; actives 2.3% (n = 330,000); note: nearly all actives have a fitted effect of over 55% in size
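Reporter activity after DNA damage by 5-fluorouridine is monitored. Compound-treated cells incubate 16 hr at 37 °C, then ONE-Glo is added for 30 min before luminescence reading.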
Nrf2 activator = activators of Nrf2 (ARE) signaling; AREc32 ARE-luciferase reporter (MCF7-derived line), luminescence, 24 h; AID 624171; Potency, µM (doses to about 46.1 µM), actives largely listed as activators; actives 0.31% (n = 410,000); note: nearly all actives have a fitted effect of over 65% in size
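Steps: seed AREc32_Fluc cells (1000/well, 5% FBS OPTI-MEM); incubate overnight at 37 deg C; add 23 nL compound; incubate 24 hr; add Steady-Glo; hold 30 min RT; read luminescence.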
A549 tox = counter-screen for Nrf2 inhibitors: cytotoxicity in A549 cells. AID 504648. A549 ARE-Fluc cells, CellTiter-Fluor viability, 18-24 h. actives 0.16% (n = 390,000). Potency, µM (doses to about 46 µM), actives largely listed as inhibitors
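A549 ARE_Fluc cells in 5% FBS OPTI-MEM were exposed to compounds in concentration-response for 18-24 h at 37 deg C. Viability was read by CellTiter-Fluor fluorescence (Ex 405/Em 525) after 30 min, before the luciferase read.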
Nrf2 inh = Nrf2 pathway inhibition. Potency, µM (doses to about 46 µM), actives largely listed as inhibitors. A549 ARE-Fluc reporter, luciferase luminescence, 18-24 h. AID 504444. actives 2.1% (n = 360,000); note: nearly all actives have a fitted effect of over 60% in size
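A549 ARE_Fluc cells, 5000/well, 5% FBS OPTI-MEM; compounds in dose-response, 18-24 h at 37 °C/5% CO2; CellTiter-Fluor viability read (Ex 405/Em 525), then BugLite luciferase luminescence = Nrf2 activity.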
IDH1 R132H inh = inhibitors of human mutant IDH1 R132H. actives 0.093% (n = 390,000). AID 602179. Potency, µM (titrated, usually from 76.6 µM), hits mostly inhibitors. IDH1-R132H enzyme, NADPH consumption, diaphorase/resazurin fluorescence. O75874; note: nearly all actives have a fitted effect of over 65% in size
Target sequence (O75874 whole entry R132H, stated change not applied): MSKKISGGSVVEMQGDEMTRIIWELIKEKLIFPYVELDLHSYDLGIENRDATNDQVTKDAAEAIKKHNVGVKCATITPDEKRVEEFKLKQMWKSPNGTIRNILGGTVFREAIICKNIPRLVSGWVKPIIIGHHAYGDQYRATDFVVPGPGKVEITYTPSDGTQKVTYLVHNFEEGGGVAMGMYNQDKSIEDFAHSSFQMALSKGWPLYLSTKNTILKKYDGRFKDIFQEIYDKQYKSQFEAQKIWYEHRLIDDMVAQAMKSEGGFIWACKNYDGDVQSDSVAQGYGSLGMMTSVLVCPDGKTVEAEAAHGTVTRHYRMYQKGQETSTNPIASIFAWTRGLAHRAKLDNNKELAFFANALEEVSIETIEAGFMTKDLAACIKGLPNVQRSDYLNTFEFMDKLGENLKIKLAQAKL
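IDH1-R132H (0.5 ug/mL) preincubated 30 min with compound, then NADPH (0.016 mM) and alpha-KG (2 mM) added; 80 min at RT, pH 7.5. Remaining NADPH coupled via diaphorase/resazurin to fluorescence (540/590 nm); concentration-response curves normalized to no-enzyme control.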
Large screens that a line does not name were inactive. Calls come from the whole dose curve; as a rule, active = well fitted curve in the direction sought with a large enough effect; inconclusive = small, poorly fitted or top-dose-only effect, or another doubt; inactive = no such curve, though single readings can be large; an effect the other way counts as inactive or inconclusive.

Cc1nc(N2CCCCC2)c2c(-c3cccs3)csc2n1	ELG1 DNA repair inconclusive
CCC1CN(C(=O)N2CCC(C(=O)NCCN(C)C)CC2)c2ccccc2O1 (stereo not given)	none (no result: ELG1 DNA repair)
CCOC(=O)c1ccc(N2CCN(c3cc(Cl)ccc3C)CC2)c(NC(=O)Nc2cccc(OC)c2)c1	none (no result: ELG1 DNA repair, Nrf2 inh)
COc1ccc(NC(=O)Cn2c(=O)n(-c3cccc(C(F)(F)F)c3)c(=O)c3sccc32)cc1	none (no result: ELG1 DNA repair)
CN(C)S(=O)(=O)c1cccc(NC(=O)c2cccc(NS(=O)(=O)c3ccccc3)c2)c1	A549 tox inconclusive, Nrf2 inh 15µM
CN(Cc1ccccc1)C(=O)c1cccc(NC(=O)Cc2cccc(NC(=O)C3CCN(C(=O)C4CCC4)CC3)c2)c1	none (no result: ELG1 DNA repair)
COc1ccc(/C=C/C(=O)NC(=S)NNC(=O)c2cc(OC)c(OC)c(OC)c2)cc1	ELG1 DNA repair 7.3µM, Nrf2 inh inconclusive
CCC(=O)N1CCN(c2ccc(NC(=O)COc3ccccc3[N+](=O)[O-])cc2)CC1	ELG1 DNA repair 23µM, Nrf2 inh inconclusive
Cc1ccccc1N1CC(c2nc3ccccc3n2CCC2CCCCC2)CC1=O (stereo not given)	Nrf2 inh 23µM (no result: ELG1 DNA repair)
O=C(Nc1ccccc1F)C(=Cc1sc(N2CCOCC2)nc1-c1ccccc1)C(=O)Nc1ccccc1F	ELG1 DNA repair 8.2µM
O=C(O)c1ccccc1OC1=NS(=O)(=O)c2ccccc21	none (no result: ELG1 DNA repair, Nrf2 activator, IDH1 R132H inh)
C=CCn1cnc2c(c1=O)c1nc3ccccc3nc1n2/N=C/c1cccc(OC)c1	ELG1 DNA repair 20.6µM
C=CCOc1ccc(/C=N/NC(=O)c2cc3c(OC)cc(OC)cc3[nH]2)cc1	ELG1 DNA repair inconclusive, Nrf2 inh inconclusive
COc1cccc(N2CCN(C(=O)CN3C(=O)COc4ccc(S(=O)(=O)N5CCC(C)CC5)cc43)CC2)c1	none (no result: ELG1 DNA repair)
COc1cc(/C=N/N=C2\CC3CCC2(C)C3(C)C)ccc1O (stereo not given)	none (no result: ELG1 DNA repair)
CC1CC(C)CN(S(=O)(=O)c2ccc(C(=O)NCc3ccc4c(c3)OCO4)cc2)C1 (stereo not given)	ELG1 DNA repair inconclusive, Nrf2 inh 10µM
CN(NC(=O)c1ccc(Cl)cc1)c1nc(-c2ccccc2)nnc1C(F)(F)F	ELG1 DNA repair inconclusive, Nrf2 inh 23µM
COc1ccc(NC(=O)c2cnn(-c3ccc(F)cc3F)c2C2CCN(C(=O)OC(C)(C)C)CC2)cc1Cl	Nrf2 inh inconclusive (no result: ELG1 DNA repair)
CCCCN(C=O)c1c(CC)nc2ccc(C(=O)NCc3cccs3)cn12	none (no result: ELG1 DNA repair, A549 tox, Nrf2 inh, IDH1 R132H inh)
COc1cccc(Cn2ncc3c4sc(S(C)=O)cc4n(C)c3c2=O)c1 (stereo not given)	none (no result: ELG1 DNA repair, Nrf2 activator, IDH1 R132H inh)
Cc1nc(N2CCN(C)CC2)c2c3c(sc2n1)CCCC3	Nrf2 inh inconclusive
COc1ccccc1[C@]1(C)ON(c2ccccc2C(F)(F)F)C1=O	ELG1 DNA repair 21µM
Cc1ccc(NS(=O)(=O)c2cccc(C(=O)NC3CC3)c2)c(C)c1	Nrf2 inh inconclusive
CN(Cc1ccccc1)C(=O)c1cccc(NC(=O)Cc2ccc(NC(=O)C3CCCN(C(=O)CCc4ccccc4)C3)cc2)c1 (stereo not given)	Nrf2 inh inconclusive (no result: ELG1 DNA repair)
COc1ccc(OC)c(CNc2ncnc3onc(C)c23)c1	none (no result: ELG1 DNA repair)
CCCc1n(CC)c2ccccc2[n+]1CC(O)COC1CCCCC1 (stereo not given)	ELG1 DNA repair 3.3µM
O=C(C1CCN(S(=O)(=O)c2cccnc2)CC1)N1CCN(c2ccccc2Cl)CC1	none (no result: ELG1 DNA repair, Nrf2 inh)
Clc1ccc2c(NCc3cccs3)ncnc2c1	ELG1 DNA repair inconclusive, Nrf2 inh 16µM
O=C1CCc2cc(S(=O)(=O)Nc3ccc(Cl)cc3)ccc2N1	Nrf2 inh inconclusive (no result: ELG1 DNA repair, Nrf2 activator, IDH1 R132H inh)
COc1ccc(NC(=O)c2oc3ccc(S(=O)(=O)N4CCC5(CC4)OCCO5)cc3c2C)cc1	ELG1 DNA repair 5.8µM, Nrf2 inh inconclusive
Cc1c(C(=O)O)oc2ccc(S(=O)(=O)N3CC(C)CC(C)C3)cc12 (stereo not given)	none (no result: Nrf2 inh)
COc1ccc(NC(=O)CN(C)CC(=O)N(C)C2(C#N)CCC(C)CC2)cc1 (stereo not given)	none
Cn1c(NC(=O)c2ccccc2NC(=O)C(C)(C)C)nc2ccccc21	ELG1 DNA repair inconclusive, Nrf2 inh 16µM
COC(=O)c1ccc(N2CCCCC2)c(NC(=O)c2ccco2)c1	ELG1 DNA repair 23µM, Nrf2 inh inconclusive
Cc1cc(C(=O)Nc2cccc(S(=O)(=O)N3CCCC3)c2)c2ccccc2n1	ELG1 DNA repair inconclusive, Nrf2 inh inconclusive
CCOc1ccc(NC(=O)Cn2c(=O)cc(C)c3c(C)nn(C)c32)cc1	Nrf2 inh 13µM (no result: ELG1 DNA repair)

Screening data: PubChem BioAssay, National Center for Advancing Translational Sciences (NCATS)
